According to PubChem BioAssay AID1851 (National Center for Advancing Translational Sciences (NCATS), 2009):
In all, about 16,000 compounds went through this assay and about 5,800 (36%) were called active. Not shown: some 23% with an inconclusive outcome. The call rests on the fitted dose curve; in most records, active means well fitted curve in the direction sought with a large enough effect; inconclusive means small, poorly fitted or top-dose-only effect, or effect the other way; inactive means no such curve, though single readings can be large or run the other way. This is one part of the list. Square brackets hold non-standard residues; d marks the D form. Peptide text beside a SMILES is read from it.

The compounds below were run against Cytochrome P450 2C19 (Homo sapiens) (UniProt P33261) (assay: Cytochrome panel assay with activity outcomes). Details: recombinant CYP, pro-luciferin dealkylation, luminescence, p450-cyp2c19; series mostly up to 57.1 µM; activity, negative = inhibition: at the top concentration.
On the % scale 0 is the no-effect control and ±100 the full control effect.

Chain of Cytochrome P450 2C19 (Homo sapiens) (P33261 whole entry, looked up): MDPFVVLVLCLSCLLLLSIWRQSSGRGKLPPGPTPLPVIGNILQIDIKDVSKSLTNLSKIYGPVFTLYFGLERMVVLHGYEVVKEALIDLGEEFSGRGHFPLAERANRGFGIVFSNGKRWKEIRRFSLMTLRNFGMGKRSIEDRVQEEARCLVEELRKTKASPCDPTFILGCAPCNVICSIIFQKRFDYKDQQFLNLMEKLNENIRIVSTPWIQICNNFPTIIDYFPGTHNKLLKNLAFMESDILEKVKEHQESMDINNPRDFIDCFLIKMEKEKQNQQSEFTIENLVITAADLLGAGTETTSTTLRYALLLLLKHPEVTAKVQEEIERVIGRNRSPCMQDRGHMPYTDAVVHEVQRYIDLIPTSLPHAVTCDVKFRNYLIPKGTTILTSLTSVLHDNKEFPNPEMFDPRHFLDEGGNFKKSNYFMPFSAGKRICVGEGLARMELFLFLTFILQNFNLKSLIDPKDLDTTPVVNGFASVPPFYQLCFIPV

| SMILES | AC50 | activity, negative = inhibition |
| --- | --- | --- |
| Cc1ccc(-n2c(C)cc(/C=C(\C#N)C(=O)NCC3CCCO3)c2C)cc1 (stereo not given) | 3.16 µM (active) |  |
| COc1ccc(C2=CSC(/N=C/c3ccc(F)cc3)=NN2)cc1 | 17.8 µM (active) |  |
| N#Cc1c(NC(=O)CCN2C(=O)c3ccccc3C2=O)oc(-c2ccccc2)c1-c1ccccc1 | 3.16 µM (active) |  |
| COc1ccc(C(=O)NN)cc1COc1ccc(Br)cc1 | 0.251 µM (active) |  |
| Cc1nc2c(C(=O)N3CCOCC3)cnn2c(C)c1Cc1ccc(Cl)cc1 | 2.24 µM (active) |  |
| CSc1nc2nc3c(c(=O)n2[nH]1)CN(Cc1ccccc1)CC3 |  | -6.28% (inactive) |
| Cn1c(=O)c(-c2ccc(F)cc2)nc2cncnc21 |  | -7.45% (inactive) |
| CCN(CC)S(=O)(=O)c1ccc(OC)c(NC(=O)c2cc([N+](=O)[O-])ccc2Cl)c1 |  | -26.7% (inactive) |
| CCCN(CCc1ccccc1)[C@H]1CCc2c(O)cccc2C1 |  | -35.8% (inactive) |
| CC(C)[C@](N)(C(=O)O)c1ccccc1 |  | 11.6% [at 11.4 µM] (inactive) |
| Cc1ccc(-n2ncc3c(=O)n(CC(=O)NCC4CCCO4)cnc32)cc1 (stereo not given) |  | -21.8% (inactive) |
| O=c1c(-c2cc(F)cc(F)c2)nc2cnc(Oc3ccccc3)nc2n1C1CC1 |  | -24% (inactive) |
| Cc1ccc2c(c1)N(CC(=O)NC1CCC(C)CC1)C(=O)CO2 (stereo not given) | 2.82 µM (active) |  |
| CO/N=C(/CNC(=O)c1ccc(Cl)cc1Cl)c1ccc(Cl)cc1 | 0.398 µM (active) |  |
| Nc1ccc(Nc2ccccc2)cc1 | 10 µM (active) |  |
| N[C@H](CO)C(=O)NCC(=O)O (H-[dS]-Gly-OH) |  | 19% [at 11.4 µM] (inactive) |
| CC(C)=CCC/C(C)=C/CO/N=C1/C[C@@H](O)[C@@H](O)[C@@H]2[C@H]3C(=O)N(c4ccc(F)cc4F)C(=O)[C@@H]3CC[C@H]12 |  | -33.8% [at 11.4 µM] (inactive) |
| CCOC(=O)C1CCCN(C(=O)c2cc3nc(-c4ccc5c(c4)OCO5)cc(C(F)(F)F)n3n2)C1 (stereo not given) | 14.1 µM (active) |  |
| C(=N/Nc1nnc2c(n1)[nH]c1ccccc12)/c1cccnc1 |  | -3.42% [at 11.4 µM] (inactive) |
| O=C(CN(c1ccccc1)S(=O)(=O)c1ccccc1)NCCSCc1ccco1 | 8.91 µM (active) |  |
| CC1(C)S[C@@H]2[C@H](NC(=O)[C@@H](N)c3ccc(O)cc3)C(=O)N2[C@H]1C(=O)O |  | 3.5% [at 25.6 µM] (inactive) |
| O=C(Oc1ccccc1)N1CCC2(CCCN(c3ccccc3)C2)CC1 | 15.8 µM (active) |  |
| O=C(O)[C@@H](O)Cc1ccccn1 |  | 14.4% [at 11.4 µM] (inactive) |
| CSc1nc(Cl)cc(N(CCO)CCO)n1 |  | 31.7% (inactive) |

| SMILES | AC50 | activity, negative = inhibition |
| --- | --- | --- |
| CN(Cc1ccco1)c1nc(-c2cccc(C#N)c2)nc2ccccc12 | 15.8 µM (active) |  |
| Cc1nn(-c2ccccc2)c2c1C(c1ccc(O)c(O)c1)N1C(=N2)C(Nc2ccccc2)=Nc2ccccc21 (stereo not given) | 3.16 µM (active) |  |
| O=S(=O)(c1ccccc1)N1CCC[C@@]2(CCN(c3ccccc3)C2)C1 | 0.316 µM (active) |  |
| CCOC(=O)CN1C(=O)Nc2ccc(Br)cc2C1c1ccccc1 (stereo not given) | 3.98 µM (active) |  |
| COc1ccccc1CNC(=O)CCCn1c(=O)c2ccccc2n(CC(=O)NC2CCCC2)c1=O | 7.94 µM (active) |  |
| CCCCN(C)CCCNC(=O)c1ccc(N2CCCC2=O)cc1 |  | 15.5% (inactive) |
| Cc1ccc(NC(=O)N/C=C/c2ccco2)cc1C | 3.16 µM (active) |  |
| Cc1ccccc1OC/C(O)=C(\C#N)c1nc2ccccc2[nH]1 |  | -17.2% (inactive) |
| CC(Sc1nc(-c2ccccc2)cc(C(F)(F)F)n1)C(=O)N1CCCCC1 (stereo not given) | 10 µM (active) |  |
| CC1CCN(CC[C@H]2CCCN2S(=O)(=O)c2cccc(O)c2)CC1 |  | -20.6% (inactive) |
| Cc1ccccc1-c1cncnc1Nc1ccc(F)cc1 | 5.01 µM (active) |  |
| C[C@H](N)C(=O)OC(C)(C)Cc1ccc(Cl)cc1 | 3.98 µM (active) |  |
| COCCNC(=O)c1cc2c3ccccc3n(C)c2s1 | 11.2 µM (active) |  |
| CC(C)=NO[C@@H](C)CN1CCCCc2nc(C)c(C)cc21 |  | -14.1% [at 11.4 µM] (inactive) |
| O=C(Nc1cccc(NC(=O)c2ccc(-c3cccc(Br)c3)o2)c1)c1ccco1 | 2.51 µM (active) |  |
| O=C(c1ccco1)N1CCC2(CC1)CCN(c1cccc(-c3ccccc3)c1)CC2 | 10 µM (active) |  |
| COc1ccc(C2C(C#N)=C(N)N(Nc3ccccc3)C3=C2C(=O)CC(C)(C)C3)cc1C (stereo not given) | 2.24 µM (active) |  |
| O=C(c1cnccn1)N1CCC2(CCN(Cc3nccs3)CC2)CC1 |  | 21.5% (inactive) |
| COc1cc(NC(=O)c2c(F)cccc2F)nc(OC)n1 |  | -15.5% (inactive) |
| Cc1cc(C)cc(C(=N)c2ccccc2Cc2cccc3ccccc23)c1 | 1.58 µM (active) |  |
| Clc1ccc(CSC2=NCCN2)cc1Cl |  | -10.9% [at 11.4 µM] (inactive) |
| CC(=O)c1c(C(C)=O)c(C)n(NC(=O)c2ccncc2)c1C | 0.2 µM (active) |  |
| Cc1ccc[n+](CC(=O)c2cc3ccccc3oc2=O)c1 |  | -0.3% (inactive) |
| c1ccc2c(c1)nnn2CN1CCOCC1 |  | 22.7% [at 11.4 µM] (inactive) |

| SMILES | AC50 | activity, negative = inhibition |
| --- | --- | --- |
| CCCCN1CCC(CCC(=O)c2cc(Cl)c(N)cc2OC)CC1 |  | -9.04% (inactive) |
| CN(C)c1nc2c(c(=O)[nH]c(=O)n2C)n1Cc1ccccc1Br |  | -18.6% (inactive) |
| CCOc1ccc2[nH]c(=O)c(CN(CCc3ccccc3)C(=O)N3CCCC3)cc2c1 | 20 µM (active) |  |
| Cc1nn2c(NCC(C)C)c3c(nc2c1-c1ccccc1)CCC3 |  | -28% (inactive) |
| CC(=O)Nc1ccc(NC(=O)CSc2ncnn2-c2ccccc2)cc1 | 25.1 µM (active) |  |
| O=c1ncn(-c2ccccc2F)c2ncccc12 |  | -27% (inactive) |
| COc1ccc(CNC(C)(C)C)cc1Cl |  | -4.36% (inactive) |
| Cc1cccc(NC(=O)Cn2c(=O)oc3ccccc32)c1 | 3.16 µM (active) |  |
| CN(C)c1ccc(/C=C2/C(=O)Nc3ccccc32)cc1 |  | -24.9% (inactive) |
| COc1ccc(C(=O)N2CCC[C@@]3(CCN(c4cccc(-c5ccccc5)c4)C3)C2)cc1 | 7.94 µM (active) |  |
| CCOC(=O)c1cnc2cc(-c3ccc(C(C)(C)C)cc3)nn2c1N | 0.562 µM (active) |  |
| COc1cccc(CNC(=O)C2CCN(S(=O)(=O)N3CCCCC3)CC2)c1 |  | -23.7% (inactive) |
| Cc1cccc(OC2(c3ccccc3)OC(=O)c3ccccc32)c1C (stereo not given) | 2.51 µM (active) |  |
| COCCn1c(=O)c(-c2cccs2)nc2cnc(Oc3ccccc3)nc21 | 10 µM (active) |  |
| Cc1cccc[n+]1CC(=O)Nc1ccc([N+](=O)[O-])cc1Cl | 3.16 µM (active) |  |
| Cc1ccc(C)c(-c2nn(-c3cc(N4CCN(CCO)CC4)ccc3[N+](=O)[O-])c(=O)c3ccccc23)c1 |  | -101% (inactive) |
| CCOc1ccccc1NC(=O)C1Cc2ccccc2CN1S(C)(=O)=O (stereo not given) | 7.94 µM (active) |  |
| CCOc1cc(/C=N/NC(=O)CNc2cccc(C)c2)ccc1OC(=O)c1ccccc1 | 10 µM (active) |  |
| COCCNC(=O)c1onc(CSc2ccc(Cl)cc2)c1C(=O)O | 3.55 µM (active) |  |
| COC(=O)COc1ccc(/C=C2/SC(=O)N(CC(=O)N3CCCC3)C2=O)cc1Br |  | -5.79% (inactive) |
| CCOC(=O)CSc1cc(CS(=O)c2ccc(Cl)cc2)nc(-c2ccccc2)n1 (stereo not given) | 0.126 µM (active) |  |
| O=C(O)CCCCCNC(=O)c1ccccc1Br |  | -30.4% (inactive) |
| c1ccc(C2=NN[C@@H]3c4ccccc4-c4ccccc4N3C2)cc1 |  | -22.1% [at 11.4 µM] (inactive) |
| CC(C)(C)N1C(=O)[C@H]2[C@H]3[C@H](O)[C@H](O)C/C(=N/NC(=O)OCc4ccccc4)[C@@H]3CC[C@@H]2C1=O |  | 6.74% [at 11.4 µM] (inactive) |

| SMILES | AC50 | activity, negative = inhibition |
| --- | --- | --- |
| CN(C)c1ncc2nc(-c3cccc(C#N)c3)c(=O)n(C[C@H]3CCCO3)c2n1 |  | 18.9% (inactive) |
| NCCCCCc1nnc(SCc2ccc(Cl)cc2Cl)o1 | 5.62 µM (active) |  |
| COc1ccc(C(=O)c2ccc(OC)c(OC)c2)cc1OC | 2.82 µM (active) |  |
| COc1ccc2nc(N3C(=O)CC(Cc4ccc(Cl)cc4)C3=O)sc2c1 (stereo not given) | 3.55 µM (active) |  |
| CNc1ncncc1-c1ccccc1C |  | -36.9% (inactive) |
| COc1ccc(CN(CCC#N)C(=S)NC(=O)c2ccccc2)cc1 | 7.94 µM (active) |  |
| O=[N+]([O-])c1ccc(Cl)c(/C=N/N2CCN(Cc3ccccc3)CC2)c1 | 17.8 µM (active) |  |
| O=C(O)CC12C[C@H]3C[C@@H](CC(O)(C3)C1)C2 |  | 7.05% [at 11.4 µM] (inactive) |
| CCOC(=O)C(CC)(CC)C(=O)/C=C/c1ccc(Br)cc1 | 2.82 µM (active) |  |
| Cc1nccn1C[C@@H]1CCc2c(c3ccccc3n2C)C1=O |  | -18.2% [at 25.6 µM] (inactive) |
| O=C(O)CS(=O)c1ccc2c3c(cccc13)C(=O)c1ccccc1-2 (stereo not given) |  | -37% [at 11.4 µM] (inactive) |
| COC(=O)c1sccc1NC(=O)CSc1cc(Cl)ccc1Cl | 2.82 µM (active) |  |
| Cc1cc(=O)[nH]c(-n2[nH]c(C)cc2=O)n1 |  | -9.54% (inactive) |
| COc1cccc(-c2nc(Nc3ccncc3)c3ccccc3n2)c1 | 3.16 µM (active) |  |
| CCOC(=O)NCc1ccc2c(c1)cc(C)n2C | 15.8 µM (active) |  |
| CC(=O)Nc1ccc(S(=O)(=O)NC(CC(=O)NCCC2=CCCCC2)C(C)C)cc1 (stereo not given) | 10 µM (active) |  |
| O=C(O)[C@@H](O)[C@@H](O)[C@@H](O)[C@@H](O)c1nc2ccccc2s1 | 3.16 µM (active) |  |
| Cn1nc(C(F)(F)F)c(C(=O)Nc2ccc(F)cc2F)c1Sc1cccc(C(F)(F)F)c1 | 0.501 µM (active) |  |
| COC(=O)[C@@]1(Cc2ccccc2)[C@H]2c3cc(C(=O)N(C)C)n(Cc4c(CO)[nH]cc(C)c4=O)c3C[C@H]2CN1C(=O)c1ccccc1 | 3.16 µM (active) |  |
| COc1ccc(-n2c(=O)c(-c3cccs3)nc3cnc(N4CCN(C)CC4)nc32)cc1 |  | -21.9% (inactive) |
| O=[N+]([O-])c1cccc(/C=N/Nc2cc(Cl)nc(-c3ccccc3)n2)c1 | 2 µM (active) |  |
| COc1ccc2c(c1)Cc1cc(N=[N+]([O-])c3ccc4c(c3)Cc3cc(OC)ccc3-4)ccc1-2 |  | -35.1% [at 11.4 µM] (inactive) |
| CC1(C)CC(=O)C(C(C#Cc2ccccc2)C2=C(O)CC(C)(C)CC2=O)=C(O)C1 | 4.47 µM (active) |  |
